Where a chain is given by its changes, count along the chain named. The full ranking holds about 16,000 sequences; the median of “ka relative to ugcaugu” is about 0.0091, and the highest 2% start at about 0.032. This excerpt belongs to a sample that is enriched for the highest values.

Sequences and labels used below:
T1: RBFOX1 RRM (Homo sapiens, UniProt Q9NWB1 109-208)
T1 sequence: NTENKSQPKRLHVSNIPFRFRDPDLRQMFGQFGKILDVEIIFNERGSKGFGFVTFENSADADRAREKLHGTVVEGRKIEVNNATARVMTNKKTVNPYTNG

B1: UGCGGUG (DNA:RNA)
RNA: GGGAGACCGGAAUUCAGAUUGUCCUGCGGUGUUAAAUCCCGUCGUAGCCACCA
DNA 1: CAATCTGAATTCCGGTCTCCC
DNA 2: TGGTGGCTACGACGGGATT
B2: CAUGUGG (DNA:RNA)
RNA: B1 RNA with U25C, G26A, C27U, G29U, U30G
DNA 1: CAATCTGAATTCCGGTCTCCC
DNA 2: TGGTGGCTACGACGGGATT
B3: GCUACAC (DNA:RNA)
RNA: GGGAGACCGGAAUUCAGAUUGUCCGCUACACUUAAAUCCCGUCGUAGCCACCA
DNA 1: CAATCTGAATTCCGGTCTCCC
DNA 2: TGGTGGCTACGACGGGATT
B4: CAAUAAC (DNA:RNA)
RNA: B3 RNA with G25C, C26A, U27A, A28U, C29A
DNA 1: CAATCTGAATTCCGGTCTCCC
DNA 2: TGGTGGCTACGACGGGATT
B5: CGAGGGG (DNA:RNA)
RNA: B1 RNA with U25C, C27A, U30G
DNA 1: CAATCTGAATTCCGGTCTCCC
DNA 2: TGGTGGCTACGACGGGATT
B6: AAUAUAG (DNA:RNA)
RNA: B3 RNA with G25A, C26A, C29U, C31G
DNA 1: CAATCTGAATTCCGGTCTCCC
DNA 2: TGGTGGCTACGACGGGATT
B7: GCUGCUA (DNA:RNA)
RNA: B3 RNA with A28G, A30U, C31A
DNA 1: CAATCTGAATTCCGGTCTCCC
DNA 2: TGGTGGCTACGACGGGATT
B8: UGAUGGA (DNA:RNA)
RNA: B1 RNA with C27A, G28U, U30G, G31A
DNA 1: CAATCTGAATTCCGGTCTCCC
DNA 2: TGGTGGCTACGACGGGATT
B9: UGCUGGA (DNA:RNA)
RNA: B1 RNA with G28U, U30G, G31A
DNA 1: CAATCTGAATTCCGGTCTCCC
DNA 2: TGGTGGCTACGACGGGATT
B10: UGAGUCU (DNA:RNA)
RNA: B1 RNA with C27A, G29U, U30C, G31U
DNA 1: CAATCTGAATTCCGGTCTCCC
DNA 2: TGGTGGCTACGACGGGATT
B11: UCCUGGA (DNA:RNA)
RNA: B1 RNA with G26C, G28U, U30G, G31A
DNA 1: CAATCTGAATTCCGGTCTCCC
DNA 2: TGGTGGCTACGACGGGATT
B12: UGGAUUG (DNA:RNA)
RNA: B1 RNA with C27G, G28A, G29U
DNA 1: CAATCTGAATTCCGGTCTCCC
DNA 2: TGGTGGCTACGACGGGATT
B13: UGGAUGG (DNA:RNA)
RNA: B1 RNA with C27G, G28A, G29U, U30G
DNA 1: CAATCTGAATTCCGGTCTCCC
DNA 2: TGGTGGCTACGACGGGATT
B14: UGGAGUC (DNA:RNA)
RNA: B1 RNA with C27G, G28A, G31C
DNA 1: CAATCTGAATTCCGGTCTCCC
DNA 2: TGGTGGCTACGACGGGATT
B15: UGGAUGC (DNA:RNA)
RNA: B3 RNA with G25U, C26G, U27G, C29U, A30G
DNA 1: CAATCTGAATTCCGGTCTCCC
DNA 2: TGGTGGCTACGACGGGATT
B16: UGGAUUC (DNA:RNA)
RNA: B1 RNA with C27G, G28A, G29U, G31C
DNA 1: CAATCTGAATTCCGGTCTCCC
DNA 2: TGGTGGCTACGACGGGATT
B17: UGGAGGC (DNA:RNA)
RNA: B1 RNA with C27G, G28A, U30G, G31C
DNA 1: CAATCTGAATTCCGGTCTCCC
DNA 2: TGGTGGCTACGACGGGATT
B18: UGGAAUC (DNA:RNA)
RNA: B1 RNA with C27G, G28A, G29A, G31C
DNA 1: CAATCTGAATTCCGGTCTCCC
DNA 2: TGGTGGCTACGACGGGATT
B19: UGGAUGA (DNA:RNA)
RNA: B1 RNA with C27G, G28A, G29U, U30G, G31A
DNA 1: CAATCTGAATTCCGGTCTCCC
DNA 2: TGGTGGCTACGACGGGATT
B20: ACAACCU (DNA:RNA)
RNA: B3 RNA with G25A, U27A, A30C, C31U
DNA 1: CAATCTGAATTCCGGTCTCCC
DNA 2: TGGTGGCTACGACGGGATT

In this assay the target is T1, RBFOX1 RRM. Put plainly: EMSA; HiTS-Eq, 1 nM pool, 10 min; buffer printed only for the single-RNA assays: 10 mM Tris pH 7.5, 150 mM NaCl, 3.4 mM EDTA, 0.001% NP-40, 30 C. To be noted: tags: His6 N-terminal (pET28a); label: 5' 32P. A digest of the protocol:
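A pool of RNA with 7 randomized nucleotides, 5′-radiolabelled and with DNA-annealed flanks, was equilibrated at 1 nM for 10 min in 50 µL with purified RbFox RRM, wild type or mutant, across increasing protein concentrations. Free RNA was separated by 8% native PAGE, excised, reverse-transcribed, barcoded by PCR and sequenced. Relative association constants were obtained from read-count changes of each RNA species versus the control reaction and normalised to the cognate motif.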
As to B1, the binding signal is 0.0288 KA relative to UGCAUGU.

Regarding B2, the binding signal is 0.00494 KA relative to UGCAUGU.

With B3, the binding signal is 0.00819 KA relative to UGCAUGU.

Regarding B4, the binding signal is 0.00247 KA relative to UGCAUGU.

For the molecule B5, the binding signal is 0.00639 KA relative to UGCAUGU.

As to B6, the binding signal was 0.00237 KA relative to UGCAUGU.

Regarding B7, the binding signal was 0.0167 KA relative to UGCAUGU.

As for B8, the binding signal was 0.00526 KA relative to UGCAUGU.

B9: the binding signal is 0.0106 KA relative to UGCAUGU.

Regarding B10, the binding signal was 0.0175 KA relative to UGCAUGU.

In the case of B11, the binding signal was 0.00715 KA relative to UGCAUGU.

As to B12, the binding signal is 0.0448 KA relative to UGCAUGU.

On to B13, for which the binding signal is 0.0304 KA relative to UGCAUGU.

Take B14: the binding signal was 0.0349 KA relative to UGCAUGU.

Regarding B15, the binding signal is 0.0582 KA relative to UGCAUGU.

For the molecule B16, the binding signal was 0.0192 KA relative to UGCAUGU.

For B17, the binding signal is 0.0186 KA relative to UGCAUGU.

For the molecule B18, the binding signal was 0.0233 KA relative to UGCAUGU.

With B19, the binding signal was 0.0437 KA relative to UGCAUGU.

As to B20, the binding signal is 0.000511 KA relative to UGCAUGU.

(Values after article PMC9911399, “Two distinct binding modes provide the RNA-binding protein RbFox with extraordinary sequence specificity”.)
